Measurements reported in PubChem BioAssay AID743279 (National Center for Advancing Translational Sciences (NCATS), 2014).
Several values for one entry are separate records, joined by “and”; a condition that tells them apart may be missing. Identical values can stand only once. Among all 360,000 compounds or so, about 17,000 (4.7%) were called active. Another 5% or so got no clear call; they are omitted. Cut-off read from the data, not from the text of the source: active = activity change below about -50%; inconclusive = mostly about -30% to -49%; inactive = weaker than that. The sample as a whole holds a higher share of actives than the screen did.

Test: qHTS for Inhibitors of Inflammasome Signaling: IL-1-beta AlphaLISA Primary Screen
Settings: THP-1 LPS/ATP IL-1B secretion, 16 h; at 57.5 µM, hits give low values
Method in brief: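 Secreted IL-1B measured by AlphaLISA bead assay after 16 h compound exposure of THP-1 cells; compounds (final up to 57.5 uM) added 1 h before LPS (250 ng/mL) and ATP (1.25 mM) stimulation; lower signal means less secretion.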
% is set by controls: 0 for no effect and ±100 for the full control effect.

SMILES	activity change
Cc1cc(C)cc(NC(=O)C(c2ccccc2)N2CCN(CC(=O)N3CCCC3)CC2)c1 (stereo not given)	15.8% (inactive)
O=C(OCC(=O)N1CCCCCC1)c1cccc(Cl)c1Cl	9.58% (inactive)
COCCNC(=O)CSc1nc(N)c(NC(=O)c2ccco2)c(=O)[nH]1	0.73% (inactive)
O=C(CSc1ncn[nH]1)NCc1ccc2c(c1)OCO2	17.5% (inactive)
C=CCC[C@@H](Cc1ccc(F)cc1)C(=O)OC[C@@H](C)NC(=O)[C@H](CC=C)CC(=O)N(CCO)Cc1ccccc1	-24.1% (inactive)
COc1ccc(-c2nc3cnccn3c2NC2CCCCC2)cc1-c1cccc(Cl)c1	-76.6% (active) and -52.7% (active)
Cc1ccc(C(=O)NCCc2nnc(SCC(=O)Nc3cccc(C(=O)O)c3)n2C)cc1	3.07% (inactive)
CCN(CC)S(=O)(=O)c1ccc(N2CCOCC2)c(NC(=O)C(C)Oc2ccc(F)cc2)c1 (stereo not given)	-2.11% (inactive)
C[C@H](CO)N1C[C@H](C)[C@@H](CN(C)C(=O)c2cccc(F)c2)Oc2cc(-c3cncnc3)ccc2S1(=O)=O	3.54% (inactive)
CC(=O)c1ccc(NC(=O)c2sc3nc4n(c(=O)c3c2C)CCCCC4)cc1	-59.8% (active)
Cc1nnc(NC(=O)CSc2nc(C3CCCCC3)nc3ccccc23)s1	-0.35% (inactive)
COc1ccc(C(=O)C2CCCN(Cc3cccn3-c3ccccn3)C2)c(C)c1 (stereo not given)	-99.7% (active)
CC(C)(C)OC(=O)N1CCC(NC(=O)c2[nH]cnc2C(=O)N[C@@H](Cc2ccccc2)C(=O)OCc2ccccc2)CC1	-58% (active)
COc1ccccc1CNC(=O)Cn1c(=O)oc2cc(Cl)ccc21	-3.46% (inactive)
Cc1ccccc1NC(=O)Cc1nc(COC(=O)c2ccc(C(F)(F)F)cc2)cs1	-4.36% (inactive)
COc1ccc(-c2ccc3c(c2)C2CC3CCN2CCC#N)cc1 (stereo not given)	12.2% (inactive)
COc1ccc(C(=O)COC(=O)COc2ccc(C)c(C)c2)cc1	6.77% (inactive)
CSc1ccc(CN2CCC2(C)C(=O)Nc2ccc(C)c(O)c2)cc1 (stereo not given)	-13.3% (inactive)
COc1ccccc1C(=O)Nc1ccccc1C(=O)Nc1ccccc1	-4.71% (inactive)
Cc1ccccc1OS(=O)(=O)c1cccc([N+](=O)[O-])c1	27.3% (inactive)
CCC/C(C)=N\Nc1nc2c(c(=O)n(C)c(=O)n2C)n1C	6.47% (inactive)
COc1ccc(/C=C2/SC(=O)N(CCCCCC(=O)Nc3ccccc3C(=O)O)C2=S)cc1	34.4% (inactive)
Cc1cccc(-c2cnc(C(O)c3ccc4ccccc4c3)[nH]2)c1 (stereo not given)	0% (inactive)
C=CCNC(=O)CCCC(=O)NCC=C	0% (inactive)
COc1ccc(/C=C2/C(=O)N(c3ccccc3)N=C2C)c(OC)c1	-9.74% (inactive)
